Reference: publication PMC4336329 (PLoS ONE, 2015)
Hit rate of the full screen: of about 310,000 compounds, about 14,000 (4.5%) showed an effect of 50% or more. Effects have a minus sign here. Shown is part of a subset that was picked to be rich in strong results.

biological target: human ether-à-go-go-related gene (hERG) potassium channel (human, UniProt Q12809); assay: primary screen, population patch clamp on CHO cells stably expressing hERG; higher = less effect of the substance
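Note: peak tail current of the secondary pulse compared with the same well before compound.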

Sequence of human ether-à-go-go-related gene (hERG) potassium channel (Q12809 whole entry, looked up): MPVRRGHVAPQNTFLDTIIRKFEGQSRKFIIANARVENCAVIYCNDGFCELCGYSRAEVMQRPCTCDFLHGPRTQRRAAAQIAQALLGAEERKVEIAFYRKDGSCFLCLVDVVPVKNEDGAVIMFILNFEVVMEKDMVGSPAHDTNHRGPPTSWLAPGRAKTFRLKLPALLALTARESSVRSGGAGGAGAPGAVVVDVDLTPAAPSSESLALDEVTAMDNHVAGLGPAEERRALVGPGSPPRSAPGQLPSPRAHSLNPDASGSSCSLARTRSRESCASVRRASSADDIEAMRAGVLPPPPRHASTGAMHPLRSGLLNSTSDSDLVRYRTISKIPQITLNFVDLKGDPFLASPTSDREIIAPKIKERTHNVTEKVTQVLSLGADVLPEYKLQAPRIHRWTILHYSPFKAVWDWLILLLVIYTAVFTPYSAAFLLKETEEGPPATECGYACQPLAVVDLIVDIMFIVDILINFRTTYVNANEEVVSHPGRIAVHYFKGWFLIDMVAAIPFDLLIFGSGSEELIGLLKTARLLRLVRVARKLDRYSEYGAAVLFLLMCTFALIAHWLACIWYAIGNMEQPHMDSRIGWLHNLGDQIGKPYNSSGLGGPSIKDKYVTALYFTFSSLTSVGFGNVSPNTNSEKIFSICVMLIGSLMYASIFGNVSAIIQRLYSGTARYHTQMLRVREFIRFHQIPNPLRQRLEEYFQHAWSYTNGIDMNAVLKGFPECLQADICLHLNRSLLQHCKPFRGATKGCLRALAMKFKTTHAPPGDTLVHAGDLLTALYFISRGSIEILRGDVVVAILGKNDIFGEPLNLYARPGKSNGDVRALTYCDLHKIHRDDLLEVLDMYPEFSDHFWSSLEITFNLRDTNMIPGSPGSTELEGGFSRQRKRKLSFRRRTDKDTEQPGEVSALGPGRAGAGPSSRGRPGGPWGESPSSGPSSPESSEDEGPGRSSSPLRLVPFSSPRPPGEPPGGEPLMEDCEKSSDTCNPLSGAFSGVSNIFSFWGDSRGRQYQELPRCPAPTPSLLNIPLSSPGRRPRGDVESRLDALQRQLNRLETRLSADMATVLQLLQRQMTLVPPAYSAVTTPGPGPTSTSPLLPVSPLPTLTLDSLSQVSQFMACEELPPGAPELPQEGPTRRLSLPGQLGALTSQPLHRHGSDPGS

| Compound | hERG current change (%, negative = inhibition) at 10uM |
| --- | --- |
| O=C1c2ccccc2C(=O)N1Cc1ccccc1F | 13% |
| COc1ccc(Oc2ccccc2/C=N/O)cc1 | 4.99% |
| CCOc1cc(/C=N/O)cc(Br)c1OCC(=O)NCc1ccccc1 | 1.7% |
| CCn1c2ccccc2c2nnc(SCC(=O)N(C)C3CCS(=O)(=O)C3)nc21 (stereo not shown) | -21% |
| O=C(Nc1ccc(F)c(Cl)c1)c1ccc2c(=O)n3c(nc2c1)CCCCC3 | -36.6% |
| N#Cc1nc(-c2ccco2)oc1N1CCN(c2ccccc2)CC1 | -62.9% |
| O=C(Nc1cccc(-n2cnnn2)c1)C1CCCN(Cc2cccc(C(F)(F)F)c2)C1 (stereo not shown) | -59.8% |
| Cc1ccc(S(=O)(=O)C2(C(=O)N3CCCCCC3)CC2)cc1 | -11.6% |
| Cc1cccc(NS(=O)(=O)c2ccc3c(c2)NC(=O)CO3)c1C | 3.88% |
| CCCCC1(CCCC)C(=O)NC(=Nc2cccc(C)c2)NC1=O | 0.0469% |
| CCOc1ccc(CN(C)CC(=O)Nc2cccc(C)c2)cc1OC | -77% |
| CN(CCO)c1ncnc2c1sc1nc(N3CCOCC3)c3c(c12)CCC3 | -55.2% |
| CCOC(=O)C1C(=O)C=C(c2ccc(C)cc2)CC1c1ccccc1 (stereo not shown) | 28.2% |
| COc1ccc2c(c1)C(c1ccc(N3CCOCC3)cc1)=NNC(c1cccnc1)=N2 | -5.34% |
| O=C(CN1C(=O)NC2(CCc3ccccc32)C1=O)Nc1cc(C(F)(F)F)ccc1N1CCOCC1 (stereo not shown) | -5.15% |
| COc1ccc(Cl)cc1S(=O)(=O)N1CCN=C1Cc1ccccc1 | -18.9% |
| COc1ccc(NC(=O)c2ccc([N+](=O)[O-])o2)cc1 | 11.1% |
| CN1CCc2c(sc3nc(NN)n(-c4ccc(Cl)cc4)c(=O)c23)C1 | 14.6% |
| C/C(=N\NC(=O)c1ccc(Br)cc1)c1cccnc1 | 5.22% |
| COc1ccc(CCNC(=O)c2nnc(CS(=O)(=O)c3ccccc3)o2)cc1OC | -6.44% |
| Fc1cccc(CSc2nc3ncccc3[nH]2)c1 | 4.28% |
| CCc1sc(C(=O)Nc2cc(S(=O)(=O)N3CCOCC3)ccc2OC)cc1C | 7.24% |
| CCC1CCC/C1=N\NC(=O)c1ccccc1Cl (stereo not shown) | 19.2% |

| Compound | hERG current change (%, negative = inhibition) at 10uM |
| --- | --- |
| COc1cccc(-n2cc3c(=O)n(C)c(=O)n(C)c3c2)c1 | -3.89% |
| CCCCNC(=O)CCc1nc2cccnc2n1Cc1ccccc1 | -51.7% |
| CC(=O)N/C(=C/c1ccc(OC(F)F)cc1)C(=O)O | 3.4% |
| CCOc1ccc(N2CC(C(=O)NCCc3ccc(F)cc3)CC2=O)cc1 (stereo not shown) | -65.8% |
| O=C(Nc1ccccc1C(F)(F)F)c1cc(S(=O)(=O)N2CCC3(CC2)OCCO3)ccc1F | -17.1% |
| N#Cc1cnn2c(-c3ccccc3)ccnc12 | 2.49% |
| O=C(NCCS(=O)(=O)N1CCN(c2ccccc2F)CC1)c1ccc(Cl)cc1 | -55.5% |
| CCN(CC)C(=S)SCC(=O)Nc1cccc(C(F)(F)F)c1 | -10% |
| O=C(CSc1nncn1-c1ccccc1)Nc1ccc(N2CCOCC2)cc1 | 3% |
| CCCOC(=O)CC1C(=O)NCCN1Cc1ccc(F)cc1 (stereo not shown) | 3.35% |
| CCN1CCN(Cc2ccc(OCc3ccccc3)c(OC)c2)CC1 | -17.7% |
| Cc1ccc(S(=O)(=O)N/N=C\c2ccc3c(c2)OCO3)cc1C | -11.8% |
| O=C(Nc1ccc(CN2CCCCC2)cc1)c1ccc2c(c1)OCO2 | -64.3% |
| COc1ccc(CNC(=O)C2CCCN(S(=O)(=O)c3ccc4c(c3)CCCN4C(C)=O)C2)cc1 (stereo not shown) | 4.76% |
| O=C(Nc1ccc2c(c1)OCO2)C1CCN(C(=O)c2ccc([N+](=O)[O-])cc2)CC1 | -84.2% |
| O=C(CN1CCCCCC1)Nc1ccc(S(=O)(=O)N2CCCCC2)cc1 | -38.7% |
| COc1ccc(CC(=O)NC2CC(C)(C)NC(C)(C)C2)cc1OC.Cl | 16.9% |
| O=C(COc1cccc(-n2cnnn2)c1)N1CCOCC1 | 2.13% |
| COc1ccc(NC(=O)N2CCC(n3cnc4ccccc43)CC2)cc1 | -28.5% |
| Cc1ccc(NC(=O)COC(=O)Cn2c(C)csc2=O)cc1C | 2.05% |
| Cc1ccc(/C=C/c2nc3ccccc3s2)s1 | 3.83% |
| CCN(Cc1ccc(C#CCCO)cc1)CC1CCCN(CCc2cccc(OC)c2)C1 (stereo not shown) | -58.5% |
| O=C(C[n+]1cc(-c2ccccc2)n2c1CCC2)OCc1ccccc1.[Br-] | -15.2% |
